Measurements as given in PubChem BioAssay (NCATS).
Inconclusive results are not listed. Unmarked numbers belong to inactive results. Active and inactive are the calls of the source. The call rests on the fitted dose curve; in most records, active means well fitted inhibition curve with a large enough effect; inconclusive means small, poorly fitted or top-dose-only effect; inactive means no such curve, though single readings can be large or run the other way.

Assay: Primary qHTS for small molecule stabilizers of the endoplasmic reticulum resident proteome: Secreted ER Calcium Modulated Protein (SERCaMP) assay (AID 1508630)
Conditions: SH-SY5Y GLuc-SERCaMP (Gaussia luciferase released on ER calcium loss) secretion, thapsigargin, luminescence; series mostly up to 38.4 µM; activity change, negative = inhibition: at the top concentration
Excerpt: Assay Provider: Brandon K. Harvey Ph.D.
National Institute on Drug Abuse, National Institutes of Health, Baltimore, MD
Endoplasmic reticulum (ER) dysregulation is associated with human pathologies including neurodegenerative, cardiovascular, muscular, and diabetic conditions. Maintenance of ER calcium is critical for functions of the ER and its depletion can lead to loss of ER resident proteins, in a process termed exodosis. Therapeutic compounds capable of attenuating the redistribution of ER proteins under pathological conditions may slow or stop disease progression. To identify such compounds, we performed a quantitative high-throughput screen (qHTS) using the SERCaMP assay, which monitors secretion of ER resident proteins triggered by calcium depletion.
SERCaMP was initially developed as a reporter of ER calcium homeostasis using a Gaussia luciferase with a modified signal peptide and carboxy-terminus (GLuc-SERCaMP), modifications that confer secretion of the reporter in response to ER calcium depletion (Henderson et al., 2014). The assay was used to screen 9,501 compounds, including a collection of drugs approved by the FDA (US), EMA (EU), NHI (Japan), and HC (Canada) regulatory agencies (Huang et al., 2011). Since the SERCaMP reporter reflects the exodosis phenomenon (Trychta et al., 2018a), compounds identified in the screen have the potential to prevent exodosis by different mechanisms such as stabilizing ER calcium or augmenting ERS retrieval.
1. Henderson, M.J., Wires, E.S., Trychta, K.A., Richie, C.T., and Harvey, B.K. (2014). SERCaMP: a carboxy-terminal protein modification that enables monitoring of ER calcium homeostasis. Mol Biol Cell 25, 2828-2839.
2. Huang, R., Southall, N., Wang, Y., Yasgar, A., Shinn, P., Jadhav, A., Nguyen, D.T., and Austin, C.P. (2011). The NCGC pharmaceutical collection: a comprehensive resource of clinically approved drugs enabling repurposing and chemical genomics. Sci Transl Med 3, 80ps16.
3. Trychta, K.A., Back, S., Henderson, M.J., and Harvey, B.K. (2018a). KDEL Receptors Are Differentially Regulated to Maintain the ER Proteome under Calcium Deficiency. Cell Rep 25, 1829-1840 e1826.
SEQUENCE No. (1, 2, 3, etc.); […] (e.g., Cells, Incubation, Reagent, etc.); VALUE and DESCRIPTION.
1; Reagent; 5 uL; 1000 SH-SY5Y cells per wells
3; Compound; 23 nL; Control inhibitor / compound library
5; Reagent; 100 nM; Thapsigargin
7; Reagent; 1 uL; 0.5x coelenterazine
8; Detection; Luminescence; ViewLux imaging system
NOTES (numbers refer to sequence above)
1; SH-SY5Y human neuroblastoma cells stably expressing GLuc-SERCaMP (SH-SY5Y-GLuc-ASARTDL) cells were seeded in 1,536 well white tissue culture treated plates (Corning, Cat# 7464) in DMEM-high glucose-sodium pyruvate (ThermoFisher Scientific, Cat #10569) supplemented with 10% bovine growth serum (Hyclone), 10 U/ml penicillin (Gibco), 10 ug/ml streptomycin (Gibco), and 20 mM HEPES.
2; Assay plates were incubated for 5 hour at 37C in a humidified incubator containing 5% CO2.
3; qHTS libraries (23 nl, final concentrations of 1.53 uM, 7.67 uM, 38.3 uM) or controls (neutral control: DMSO, positive control: dantrolene) were added using a Kalypsis pin-tool Robotic System equipped with 1536 pinheads.
4; Cells were then incubated for 16 hours at 37C, 5% CO2.
5; Thapsigargin was added at 100 nM to deplete ER calcium stores.
6; Cells were incubated for 4 hour (37 °C, 5% CO2)
7; Gaussia luciferase in the medium was measured by adding 1 ul of 0.5x coelenterazine (final concentration 0.07x) prepared in Gaussia Luciferase Glow Assay Buffer (Pierce), without addition of the Cell Lysis Buffer Reagent.
8; Luminescence was measured using a ViewLux […] CCD imaging system (Perkin Elmer) equipped with clear filters. […] The same controls were also used for the calculation of the Z' factor, a measure of assay quality control, as previously described (Zhang et al., 1999). […]
On the % scale 0 is the no-effect control and ±100 the full control effect.

SMILES | activity change, negative = inhibition [%] | Potency
COc1ccc(-n2nc(C(N)=O)c3c2C(=O)N(c2ccc(N4CCCCC4=O)cc2)CC3)cc1 | 44.6 | 
CS(=O)(=O)c1ccc(-c2cnc(N)c(C(=O)Nc3ccccc3)n2)cc1 | -26.2 | 
CCOc1cc2ncc(C#N)c(Nc3ccc(F)c(Cl)c3)c2cc1NC(=O)C=CCN(C)C | 210 | 
c1ccc2c(CCNc3ccc(Nc4ccncc4)cc3)c[nH]c2c1 | 168 | 
NC(=O)c1c(OCc2c(F)cc(Br)cc2F)nsc1NC(=O)NCCCCN1CCCC1 | 285 | 
COc1cc(-c2nn(C3CCC(N4CCN(C(C)=O)CC4)CC3)c3ncnc(N)c23)ccc1NC(=O)c1cc2ccccc2n1C (stereo not given) | 0 | 
COCCOc1ccc2c(c1)ncn2-c1ccc2cccc(N3CCC(N)CC3)c2n1 | 83.7 | 
Cn1cc(-c2ccncc2)c(-c2ccc(OCc3ccc4ccccc4n3)cc2)n1 | 131 | 
Cc1cn2cc(C(=O)N(C)CCO)cc(N[C@@H]3CCOc4cccc(C)c43)c2n1 | 22.8 | 
Nc1ccc(S(=O)(=O)Nc2ncccn2)cc1 | 53.9 | 
C=CCn1c(=O)c2cnc(Nc3ccc(N4CCN(C)CC4)cc3)nc2n1-c1cccc(C(C)(C)O)n1 | 186 | 
CC[C@H](CO)Nc1nc(NCc2ccccc2)c2ncn(C(C)C)c2n1 |  | inactive
Cc1nc(N)ncc1-c1nc(N2CCOCC2)c2sc(C(C)(C)O)cc2n1 | 8.08 | 
COc1cc2ncn(-c3cc(OCc4ccccc4C(F)(F)F)c(C(N)=O)s3)c2cc1OC | 0 | 
Cc1ccc(-c2ncn(-c3ccc(Nc4nccc(-c5cccc(N6CCOCC6)c5)n4)cc3)n2)cn1 | 137 | 
COCCn1c2c([n+](Cc3cnccn3)c1C)C(=O)c1ccccc1C2=O | 108 | 
O=C(CCCCCCNC(=O)c1cnc(N(c2ccccc2)c2ccccc2)nc1)NO | 176 | 
CC(=O)Nc1sc2c(c1-c1nc3ccccc3s1)CNC2 | 36.4 | 
CCn1nnc2c(N3CCOCC3)nc(-c3ccc(NC(=O)Nc4ccc(C(=O)N5CCN(C)CC5)cc4)cc3)nc21 | 0 | 
Cn1cncc1[C@@](N)(c1ccc(Cl)cc1)c1ccc2c(c1)c(-c1cccc(Cl)c1)cc(=O)n2C | 0 | 

SMILES | activity change, negative = inhibition [%] | Potency
O=C(Nc1cc(C(F)(F)F)cc(C(F)(F)F)c1)c1cc(Cl)ccc1O |  | inactive
Nc1ncnc2c1c(-c1cccc(OCc3ccccc3)c1)cn2C1CC(CN2CCCC2)C1 (stereo not given) | 234 | 
CCCCc1nc2cc(C=CC(=O)NO)ccc2n1CCN(CC)CC | 155 | 
Nc1nc(NCCNc2ncc(-n3ccnc3)c(-c3ccc(Cl)cc3Cl)n2)ccc1[N+](=O)[O-] | 54.3 | 
C=CC(=O)Nc1cc2c(Nc3ccc(F)c(Cl)c3)ncnc2cc1C#CC(C)(C)N1CCN(C)CC1 | 74.3 | 
CC1(O)CC(c2nc(-c3ccc4ccc(-c5ccccc5)nc4c3)c3c(N)nccn23)C1 (stereo not given) | 0 | 
CCCn1c(=O)c2[nH]c(-c3cnn(Cc4cccc(C(F)(F)F)c4)c3)nc2n(CC)c1=O | 6.21 | 
CC(C)[C@H](C(=O)Nc1ccc(C(=O)NO)cc1)c1ccccc1 | 258 | 
COc1ccc(F)c(F)c1C(=O)c1cnc(NC2CCN(S(C)(=O)=O)CC2)nc1N | 0 | 
CC[C@@H]1C(=O)N(C)c2cnc(Nc3ccc(C(=O)NC4CCC(N5CCN(CC6CC6)CC5)CC4)cc3OC)nc2N1C(C)C (stereo not given in full) | 0 | 
COc1ccc2c(OCc3nnc4ccc(-c5ccccc5)nn34)ccnc2c1 | 15.9 | 
CC(C)c1cc(C(=O)N2Cc3ccc(CN4CCN(C)CC4)cc3C2)c(O)cc1O | 23 | 
CCN1CCN(Cc2ccc(-c3cc4c(N[C@H](C)c5ccccc5)ncnc4[nH]3)cc2)CC1 | 294 | 
COc1cc(C(=O)N2CCC(N3CCN(C)CC3)CC2)ccc1Nc1ncc2c(n1)N(C)c1ccccc1C(=O)N2C | 116 | 
O=c1[nH]nc(Sc2ncc([N+](=O)[O-])s2)n1-c1ccc2c(c1)OCCO2 | 163 | 
CCC1=C[C@@H]2CN(C1)Cc1c([nH]c3ccccc13)[C@@](C(=O)OC)(c1cc3c(cc1OC)N(C)[C@@H]1[C@@](O)(C(=O)OC)[C@H](OC(C)=O)[C@]4(CC)C=CCN5CC[C@]31[C@@H]54)C2 | 98.4 | 
COc1ccc(-c2cc3c(C)nc(N)nc3n(C3CCC(OCCO)CC3)c2=O)cn1 (stereo not given) | 111 | 
O=C(C=Cc1c(C(=O)O)[nH]c2cc(Cl)cc(Cl)c12)Nc1ccccc1 | 1.76 | 
COC(=O)C[C@](O)(CCCC(C)(C)O)C(=O)O[C@@H]1C(OC)=C[C@]23CCCN2CCc2cc4c(cc2[C@H]13)OCO4 | 66.3 | 
CN(c1ncccc1CNc1nc(Nc2ccc3c(c2)CC(=O)N3)ncc1C(F)(F)F)S(C)(=O)=O | 308 | 
